{"source": "PubChem BioAssay AID504854", "about": "(Southern Research Specialized Biocontainment Screening …, 2011)", "note": "Entries with a potency or affinity are not part of this list. Activity calls are given as the source filed them. No rule for the calls is given here.", "data": [{"assay": "Vero cell cytotoxicity, dose response, cytotoxicity control for M. tuberculosis growth inhibitor project, Vero cells, purified and synthesized compounds, set 4 (AID 504854)", "conditions": "series mostly up to 100 µM", "values": [{"compound": "COc1cccc(NC(=O)CSc2nc3c(c(=O)[nH]2)CCC3)c1", "outcome": "inactive"}, {"compound": "Cc1nc(SCc2ccccc2Cl)[nH]c(=O)c1C", "outcome": "inactive"}, {"compound": "CN(C)C(=O)CSc1nc2ccccc2c(=O)[nH]1", "outcome": "inactive"}, {"compound": "CC[N+](C)(CC)CCCCOc1ccc2c(c1)C(=O)c1cc(OCCCC[N+](C)(CC)CC)ccc1-2", "outcome": "inactive"}, {"compound": "CCOC(=O)CSc1nc(C)c(C)c(=O)[nH]1", "outcome": "inactive"}, {"compound": "Nc1cc(=O)[nH]c(SCC(=O)NC2CCCCC2)n1", "outcome": "inactive"}, {"compound": "O=C(CSc1nc2ccccc2c(=O)[nH]1)N1CCOCC1", "outcome": "inactive"}, {"compound": "CC(C)CCNC(=O)CSc1nc2ccccc2c(=O)[nH]1", "outcome": "inactive"}, {"compound": "Cc1ccc(NC(=O)COC(=O)CCc2c[nH]c3ccccc23)cc1[N+](=O)[O-]", "outcome": "inactive"}, {"compound": "COC(=O)c1ccc(CNc2c(N3CCCC3)c(=O)c2=O)cc1", "outcome": "inactive"}]}]}
